In the library only some 0.97% were active in any assay of this set; here they are far more common.
SKBR3 24h inh = SK-BR-3 proliferation inhibitors; SK-BR-3 viability, CellTiter-Glo ATP luminescence, 24 h; hits give low values; viability, % at 10 µM; 41,000 tested, 0.47% active; AID 847;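 active means viability at or below the median of all test compounds minus 3 SD, in both replicates if run twice, cut at about 45% in these data; inconclusive means duplicate replicates that disagree with each other; inactive means viability above that cutoff in every replicate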
Htt clearance = compounds clearing mutant huntingtin protein; HeLa Exon1htt(103Q)mCFP, aggregate imaging; zero = plate's median compound well; 47,000 tested, 0.42% active; inhibition, % at 1.5 µM; AID 853;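 active means inhibition of aggregate fluorescence above about 70%, also judged a hit by eye on the cell image, limit read from the data, passing the limit was not always enough; inconclusive means no rule stated for this call; inactive means not judged a hit on image review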;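 further: cells exposed to compound for three days before fixation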
HER2 expr 66K = Her2 kinase expression inhibition; 65,000 tested, 0.69% active; SKBR-3 HER2 protein level, AlphaScreen, 18-24 h; hits give low values; P04626; HER2 level % of control, % at 10 µM; AID 645;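 active means HER2 level under 5% of the carrier-only control; inconclusive means no clear call, values can overlap the other calls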;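 further: lower value means stronger loss of Her2 protein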
Large screens that a line does not name were inactive.

O=C(Nc1ccc(N2CCOCC2)cc1)C1CCCN(S(=O)(=O)c2cccc(C(F)(F)F)c2)C1 (configuration not stated)	none (no result: SKBR3 24h inh, Htt clearance)
Cc1cc(-c2ccccc2)nc(=O)[nH]1	HER2 expr 66K -17.6
CN1C(=O)C(C(=O)NC(C)(C)C)C2c3ccccc3OC13CCCCC23 (configuration not stated)	Htt clearance inconclusive, HER2 expr 66K -29.9
COc1ccc(Nc2ccnc3ccccc23)cc1	Htt clearance 90.6 (no result: SKBR3 24h inh)
COc1ccc(OC)c(C(c2nnnn2C2CCCC2)N2CCc3ccccc3C2)c1 (configuration not stated)	Htt clearance 73.4
Cc1cc(N2CCCC2=O)c(N)cc1N	none
Clc1ccc(C2=Nn3c(nnc3-c3n[nH]c4c3CCC4)SC2)cc1Cl	none
OCCCc1nc2n(n1)C(c1cccs1)C=C(c1ccccc1)N2 (configuration not stated)	none (no result: SKBR3 24h inh, Htt clearance)
COc1cccc(Nc2ncnc3ccccc23)c1	none (no result: SKBR3 24h inh, HER2 expr 66K)
Cn1c(SCc2cc(=O)[nH]c3ccccc23)nnc1-c1ccc(Br)cc1	none (no result: SKBR3 24h inh, HER2 expr 66K)
COC(=O)c1nn(-c2ccc(Cl)cc2)c(=O)cc1Sc1ccccn1	none (no result: SKBR3 24h inh, HER2 expr 66K)
O=C(NCCSCc1ccccc1)c1ccc(C2SCC(=O)N2Cc2ccccc2)cc1 (configuration not stated)	none (no result: SKBR3 24h inh, HER2 expr 66K)
CCCCCn1c(CN2CCCCC2C)nc2c1c(=O)n(C)c(=O)n2C (configuration not stated)	none
CCc1ccc(NC(=O)N(CCOC)C2CCN(C(C)=O)CC2)cc1	none (no result: SKBR3 24h inh, HER2 expr 66K)
COc1ccccc1C1NC(=O)NC(C)=C1C(=O)Nc1cccc(C)c1C (configuration not stated)	none (no result: SKBR3 24h inh, Htt clearance)
O=c1nc(-c2ccccc2)cc(C(F)(F)F)[nH]1	none (no result: SKBR3 24h inh, HER2 expr 66K)
CCNC(=O)NCCc1c[nH]c2ccc(Cl)cc12	none (no result: Htt clearance)
Nc1nc2n(n1)C(c1cccc(Br)c1)CC(c1ccc(F)cc1)N2 (configuration not stated)	none (no result: SKBR3 24h inh)
CCOC(=O)c1cnc(SCc2nc(N)nc(Nc3ccc(C)cc3)n2)nc1N	none
OCCCc1nc2n(n1)C(c1ccccc1)C=C(c1ccc(F)cc1)N2 (configuration not stated)	HER2 expr 66K -30.0
CC(=O)c1ccc(NC2OC(C)C(O)C(O)C2O)cc1 (configuration not stated)	none
CCOc1ccc(S(=O)(=O)NCCCN2CCOCC2)c2ccccc12	none (no result: SKBR3 24h inh, Htt clearance)
CCSc1nc2cc(OC)c(OC)cc2c(=O)n1CC	none (no result: SKBR3 24h inh, Htt clearance)
O=C(CSc1c2c(nc3ccc(Cl)cc13)CCCC2)N1CCN(C(=O)c2ccco2)CC1	HER2 expr 66K -5.2 (no result: Htt clearance)
COc1ccccc1C1NC(=O)NC(C)=C1C(C)=O (configuration not stated)	Htt clearance 71.1 (no result: SKBR3 24h inh)
COc1ccc(C(c2nnnn2C2CCCC2)N2CCc3ccccc3C2)cc1OC (configuration not stated)	none (no result: Htt clearance)
CCOc1ccc2ccccc2c1CNCCN1CCOCC1	Htt clearance 70.0
CN(C)CC1(c2ccccc2)CCCC1	SKBR3 24h inh 24.9 (no result: Htt clearance)
O=C(CSc1nc2cc(Cl)ccc2s1)N1CCN(C(=O)c2ccco2)CC1	none (no result: SKBR3 24h inh, Htt clearance)
CCc1ccc(NC(=O)N(CCN2CCOCC2)C2CCN(C(C)=O)CC2)cc1	HER2 expr 66K -27.2 (no result: SKBR3 24h inh, Htt clearance)
COc1ccc(NC(=O)C2C(=O)N(C)C3(C)CC2c2ccccc2O3)cc1 (configuration not stated)	none (no result: Htt clearance)
COc1cc(OC)c(OC)cc1C=NCC1(c2ccccc2)CCCC1	none (no result: SKBR3 24h inh, HER2 expr 66K)
CCCCCn1c(CN2CCCCC2CC)nc2c1c(=O)n(C)c(=O)n2C (configuration not stated)	HER2 expr 66K -16.7 (no result: SKBR3 24h inh, Htt clearance)
